Laboratory results reported in PubChem BioAssay.
Active and inactive are the calls of the source.

What was measured:
[1] = binders of probe aFSTL3 on microarray, primary screen, stem cell growth factor project, biochemical, small-molecule microarray, fluorescence 635/667 (AID 1064); settings: higher = more signal;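 note: measures binding of the biotinylated anti-FSTL3 antibody to printed compounds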
[2] = binders from COS7 lysate, DM2A8 probe, primary screen, torsin A project, cell lysate, small-molecule microarray, fluorescence 635/667 (AID 1065); settings: higher = more signal, COS7 lysate expressing mutant human TOR1A
[3] = binders of probe aFGF2 on microarray, primary screen, stem cell growth factor project, biochemical, small-molecule microarray, fluorescence 635/667 (AID 1067); settings: higher = more signal;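 note: measures binding of biotinylated aFGF2 protein to printed compounds on slides; z-score merges feature fluorescence and signal-to-noise across triplicate slides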
[4] = binders of probe aFGF10 on microarray, primary screen, stem cell growth factor project, biochemical, small-molecule microarray, fluorescence 635/667 (AID 1071); settings: higher = more signal;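 note: score merges 667 nm spot intensity and signal to noise from triplicate slides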
[5] = target: Neurogenic locus notch homolog protein 2 (Homo sapiens) (UniProt Q04721); assay: Notch2 binders on small-molecule microarrays, primary screen, biochemical, small-molecule microarray, 635 nm fluorescence, stem cell growth factors (AID 1073); settings: Notch2 binding, higher = more signal
[6] = target: Pro-neuregulin-1, membrane-bound isoform (Homo sapiens) (UniProt Q02297); assay: NRG1 binders on small-molecule microarrays, primary screen, psychiatric disease protein project, biochemical, small-molecule microarray, fluorescence 635/667 (AID 1075); settings: NRG1 binding, 635 nm fluorescence, higher = more signal;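 note: score combines 667 nm spot fluorescence with signal to noise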
Sequence of Pro-neuregulin-1, membrane-bound isoform (Homo sapiens) (Q02297 whole entry, looked up, the tested form may be a part, canonical isoform): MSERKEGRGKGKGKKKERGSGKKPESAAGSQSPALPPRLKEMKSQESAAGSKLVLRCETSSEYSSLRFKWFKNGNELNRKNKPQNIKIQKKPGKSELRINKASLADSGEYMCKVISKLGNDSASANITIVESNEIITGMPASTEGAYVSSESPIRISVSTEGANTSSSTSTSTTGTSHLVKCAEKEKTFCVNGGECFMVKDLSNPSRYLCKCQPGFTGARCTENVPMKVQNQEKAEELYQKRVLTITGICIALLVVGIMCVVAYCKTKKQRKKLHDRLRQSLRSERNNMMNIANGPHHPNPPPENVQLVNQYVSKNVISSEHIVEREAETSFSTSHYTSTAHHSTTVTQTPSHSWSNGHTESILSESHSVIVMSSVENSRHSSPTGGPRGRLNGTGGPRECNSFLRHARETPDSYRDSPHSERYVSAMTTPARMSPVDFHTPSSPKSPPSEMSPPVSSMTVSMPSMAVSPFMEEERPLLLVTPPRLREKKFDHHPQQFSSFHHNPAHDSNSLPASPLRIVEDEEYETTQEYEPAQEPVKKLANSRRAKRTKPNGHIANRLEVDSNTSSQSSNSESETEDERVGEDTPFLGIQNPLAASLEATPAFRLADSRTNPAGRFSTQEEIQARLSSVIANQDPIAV

[7] = tested on: Neuregulin-1 EGF-like domain; assay: binders of neuregulin-1 EGF-like domain, primary screen, biochemical, small-molecule microarray, 635 nm fluorescence (AID 1081); settings: small-molecule microarray binding, higher = more signal;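 note: binding of the protein to compounds printed on small-molecule microarray slides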
[8] = FRG1 promoter luciferase signal modulators, primary screen, FRG1 inhibition for FSHD, cell-based, C2C12 myotubes, firefly/Renilla luciferase, luminescence (AID 1084); settings: higher = more signal, called active from +8 up or from −8 down
[9] = binders of probe aFST on microarray, primary screen, stem cell growth factor project, biochemical, small-molecule microarray, fluorescence 635/667 (AID 1086); settings: higher = more signal;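 note: score merges 667 nm fluorescence with signal-to-noise of each printed compound spot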
[10] = binders of probe aHhip on microarray, primary screen, stem cell growth factor project, biochemical, small-molecule microarray, fluorescence 635/667 (AID 1087); settings: higher = more signal;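 note: score merges spot fluorescence at 667nm with spot signal to noise ratio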
[11] = tested on: PRMT1 (protein arginine N-methyltransferase 1); assay: PRMT1 binders on small-molecule microarrays, primary screen, biochemical, small-molecule microarray, 635 nm fluorescence (AID 1088); settings: small-molecule microarray binding, higher = more signal;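 note: binding of Prmt1 protein to compounds spotted on small-molecule microarray slides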
[12] = yeast growth modulation, basal conditions, primary screen, YJM789 clinical isolate, OD600, 24 h (AID 1089);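 note: growth of clinical yeast isolate S. cerevisiae YJM 789 seeded 1000 cells per well; test concentration not given here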; settings: S. cerevisiae YJM789 growth, higher = more signal, called active from +8 up or from −8 down
[13] = fission yeast growth modulation, primary screen, strain 972, OD600, 24 h, no modulator (AID 1090);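 note: basal condition with compound alone and no growth modifier present; test concentration not given here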; settings: S. pombe 972 growth, higher = more signal, called active from +8 up or from −8 down
[14] = S. cerevisiae growth modulation with rapamycin, primary screen, strain BY4716, OD600, 96 h (AID 1091); settings: higher = more signal, called active from +8 up or from −8 down; note: test concentration not given here
[15] = target: Torsin-1A-interacting protein 2 (Homo sapiens) (UniProt Q8NFQ8); assay: LULL1 binders on small-molecule microarray, primary screen, cell lysate, human LULL1 lysate, 635/667 nm fluorescence (AID 1092); settings: hLULL1 lysate binding, 635 nm fluorescence, higher = more signal;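 note: probe is lysate of COS7 cells overexpressing human LULL1; score merges per-feature 667 nm fluorescence with signal-to-noise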
Sequence of Torsin-1A-interacting protein 2 (Homo sapiens) (Q8NFQ8 whole entry, looked up): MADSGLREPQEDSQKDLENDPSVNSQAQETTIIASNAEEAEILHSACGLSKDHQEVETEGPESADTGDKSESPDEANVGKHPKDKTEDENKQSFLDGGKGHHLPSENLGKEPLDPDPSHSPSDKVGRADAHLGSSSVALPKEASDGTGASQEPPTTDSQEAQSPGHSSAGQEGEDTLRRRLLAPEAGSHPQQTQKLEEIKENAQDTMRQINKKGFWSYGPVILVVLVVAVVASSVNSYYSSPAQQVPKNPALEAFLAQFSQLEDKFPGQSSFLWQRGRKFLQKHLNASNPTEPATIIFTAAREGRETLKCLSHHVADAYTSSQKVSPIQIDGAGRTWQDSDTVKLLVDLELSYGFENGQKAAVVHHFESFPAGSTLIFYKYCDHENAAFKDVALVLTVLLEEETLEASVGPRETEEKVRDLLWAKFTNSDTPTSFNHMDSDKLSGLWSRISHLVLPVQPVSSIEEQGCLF

[16] = E. coli growth modulation, two-sided OD650, primary screen, E. coli filamentation project, strain DRC41, 24 h (AID 1093); settings: OD650, 24 h, higher = more signal, called active from +8 up or from −8 down;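 note: MC1000 strain lacking acrAB efflux and sulA so SOS filamentation is blocked; test concentration not given here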
[17] = small-molecule microarray binders of probe aLefty2, primary screen, biochemical, biotinylated probe, 635/667 nm fluorescence (AID 1094); settings: higher = more signal;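 note: score merges spot fluorescence near 667 nm with spot signal-to-noise ratio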
[18] = tested on: Noggin (protein binding on small-molecule microarray); assay: Noggin binders on small-molecule microarray, primary screen, biochemical, 635/667 nm fluorescence (AID 1095); settings: 635 nm fluorescence, higher = more signal;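 note: score merges 667 nm feature fluorescence with signal to noise over triplicate slides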
[19] = target: Neurogenic locus notch homolog protein 3 (Homo sapiens) (UniProt Q9UM47); assay: NOTCH3 binders on small-molecule microarray, primary screen, biochemical, 635/667 nm fluorescence (AID 1096); settings: NOTCH3 binding, 635 nm fluorescence, higher = more signal
Sequence of Neurogenic locus notch homolog protein 3 (Homo sapiens) (Q9UM47 whole entry, looked up): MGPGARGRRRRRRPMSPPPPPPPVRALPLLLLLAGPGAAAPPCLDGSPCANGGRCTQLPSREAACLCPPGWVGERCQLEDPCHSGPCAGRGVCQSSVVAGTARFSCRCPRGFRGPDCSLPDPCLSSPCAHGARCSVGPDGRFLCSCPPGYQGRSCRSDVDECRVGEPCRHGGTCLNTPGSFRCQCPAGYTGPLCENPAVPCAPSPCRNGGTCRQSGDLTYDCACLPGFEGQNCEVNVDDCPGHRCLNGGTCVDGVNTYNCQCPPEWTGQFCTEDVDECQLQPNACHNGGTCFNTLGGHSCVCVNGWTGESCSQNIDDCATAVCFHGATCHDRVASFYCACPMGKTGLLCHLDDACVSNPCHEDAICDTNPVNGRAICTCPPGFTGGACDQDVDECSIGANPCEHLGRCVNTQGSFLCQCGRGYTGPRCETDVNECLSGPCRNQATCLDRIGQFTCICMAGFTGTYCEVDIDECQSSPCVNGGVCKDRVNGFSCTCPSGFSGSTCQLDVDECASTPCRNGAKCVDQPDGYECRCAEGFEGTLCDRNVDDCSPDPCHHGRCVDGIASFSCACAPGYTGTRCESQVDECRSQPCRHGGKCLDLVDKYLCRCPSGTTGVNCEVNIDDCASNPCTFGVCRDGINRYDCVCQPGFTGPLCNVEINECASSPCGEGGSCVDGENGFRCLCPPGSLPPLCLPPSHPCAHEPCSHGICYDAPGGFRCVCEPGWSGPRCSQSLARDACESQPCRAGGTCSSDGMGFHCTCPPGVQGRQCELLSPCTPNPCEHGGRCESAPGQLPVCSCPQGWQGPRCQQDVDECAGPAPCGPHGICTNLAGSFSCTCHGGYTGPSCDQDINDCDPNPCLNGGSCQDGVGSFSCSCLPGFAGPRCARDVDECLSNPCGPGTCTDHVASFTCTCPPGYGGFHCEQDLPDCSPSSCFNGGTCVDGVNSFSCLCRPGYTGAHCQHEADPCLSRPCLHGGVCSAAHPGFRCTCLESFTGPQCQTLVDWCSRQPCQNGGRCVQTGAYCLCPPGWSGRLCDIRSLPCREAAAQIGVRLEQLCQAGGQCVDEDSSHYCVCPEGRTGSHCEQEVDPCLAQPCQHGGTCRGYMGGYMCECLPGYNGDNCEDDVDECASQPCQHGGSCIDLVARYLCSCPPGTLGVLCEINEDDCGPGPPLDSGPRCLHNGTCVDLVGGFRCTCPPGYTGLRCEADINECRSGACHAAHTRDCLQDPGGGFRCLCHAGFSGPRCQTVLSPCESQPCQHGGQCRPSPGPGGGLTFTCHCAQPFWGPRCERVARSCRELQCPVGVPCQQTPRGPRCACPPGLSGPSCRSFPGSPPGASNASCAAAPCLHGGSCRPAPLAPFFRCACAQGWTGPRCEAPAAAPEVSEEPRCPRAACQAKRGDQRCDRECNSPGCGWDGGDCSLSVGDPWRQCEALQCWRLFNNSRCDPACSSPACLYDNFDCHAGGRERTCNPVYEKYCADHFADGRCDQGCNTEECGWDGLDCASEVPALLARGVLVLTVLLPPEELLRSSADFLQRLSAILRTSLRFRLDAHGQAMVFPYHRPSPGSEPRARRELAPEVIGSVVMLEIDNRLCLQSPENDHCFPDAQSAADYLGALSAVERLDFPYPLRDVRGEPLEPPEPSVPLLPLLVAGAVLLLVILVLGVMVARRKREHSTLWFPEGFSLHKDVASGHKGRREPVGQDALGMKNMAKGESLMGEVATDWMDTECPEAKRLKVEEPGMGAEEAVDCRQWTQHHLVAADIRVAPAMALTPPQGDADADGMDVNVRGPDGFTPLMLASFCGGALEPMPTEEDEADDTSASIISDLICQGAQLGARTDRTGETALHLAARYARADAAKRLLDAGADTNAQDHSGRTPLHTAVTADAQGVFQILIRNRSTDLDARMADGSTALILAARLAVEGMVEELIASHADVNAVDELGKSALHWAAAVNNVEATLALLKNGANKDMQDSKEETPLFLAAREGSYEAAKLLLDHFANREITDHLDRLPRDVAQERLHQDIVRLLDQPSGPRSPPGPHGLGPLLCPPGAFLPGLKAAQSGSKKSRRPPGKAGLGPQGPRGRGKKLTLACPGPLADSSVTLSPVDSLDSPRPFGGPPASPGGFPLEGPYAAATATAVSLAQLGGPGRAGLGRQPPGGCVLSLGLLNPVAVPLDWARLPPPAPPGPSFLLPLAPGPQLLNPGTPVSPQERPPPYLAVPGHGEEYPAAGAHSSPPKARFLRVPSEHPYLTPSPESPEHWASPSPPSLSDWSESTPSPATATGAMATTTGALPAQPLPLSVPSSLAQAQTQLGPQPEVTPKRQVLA

[20] = small-molecule microarray binders of probe aEGFR, primary screen, biochemical, biotinylated probe, 635/667 nm fluorescence (AID 1097); settings: higher = more signal;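 note: probe is a biotinylated anti-EGFR antibody binding compounds printed on slides; score combines fluorescence near 667 nm and signal to noise of each spot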

Structure (SMILES)	composite z-score [1]	composite z-score [2]	composite z-score [3]	composite z-score [4]	composite z-score [5]	composite z-score [6]	composite z-score [7]	z-score [8]	composite z-score [9]	composite z-score [10]	composite z-score [11]	z-score [12]	z-score [13]	z-score [14]	composite z-score [15]	z-score [16]	composite z-score [17]	composite z-score [18]	composite z-score [19]	composite z-score [20]
CCCN1C(=O)[C@]2(Cc3ccccc3)N=C(c3ccc(OCCCO)cc3)O[C@@H]2c2ccccc21	0.224	1.12	-0.0226	0.347	0.415	0.305	1.3	-0.355 (inactive)	0.195	-0.198	1.54	-0.128 (inactive)	-1.88 (inactive)	0.585 (inactive)	3.26	1.05 (inactive)	-0.0159	1.74	1.13	-0.0605
O=C1C[C@]2(c3ccc([N+](=O)[O-])cc3)C(=O)N(Cc3ccccc3)c3cc(CO)ccc3[C@H]2N1CC12CC3CC(CC(C3)C1)C2	0.0993	-0.728	0.0018	-0.817	-0.746	-0.468	-0.851	-0.0424 (inactive)	0.0779	-0.369	-0.404	-0.251 (inactive)	0.418 (inactive)	-1.23 (inactive)	0.258	0.64 (inactive)	-0.477	-1.43	-1.94	0.0645
C=CCN1C(=O)[C@@]2(CCC(=O)OC(C)(C)C)N=C(c3ccc(OCCCO)cc3)O[C@H]2c2ccccc21	0.324	0.198	0.0698	0.0883	0.724	0.82	1.21	-2.47 (inactive)	0.278	-0.195	1.47	-1.89 (inactive)	-5.84 (inactive)	1.44 (inactive)	2.71	0.784 (inactive)	0.107	1.24	1.09	-0.146
O=C(CS)NCCCCCCNC(=O)[C@H]1C[C@H]2C(=O)N[C@@H](Cc3ccccc3)C(=O)N2[C@H]1c1cccc(OCCO)c1	-0.165	0.605	0.0465	1.16	1.56	1.36	1.41	0.328 (inactive)	0.928	-0.145	1.54	0.646 (inactive)	0.311 (inactive)	1.15 (inactive)	2.81	-0.23 (inactive)	0.118	1.6	1.02	0.14
C=CCOC(=O)[C@H]1[C@@H]2C(=O)O[C@@H](c3ccccc3)[C@@H](c3ccccc3)N2[C@@H](c2ccc(OCCOC(=O)[C@H]3C[C@H]4C(=O)N[C@@H](CCCC[N+](C)(C)C)C(=O)N4[C@H]3c3cccc(OCCO)c3)cc2)[C@]12C(=O)Nc1ccc(I)cc12	-0.345	0.46	-0.0937	0.723	0.312	0.288	0.755	0.707 (inactive)	-0.278	-0.126	1.29	1.11 (inactive)	2.23 (inactive)	4.75 (inactive)	0.7	0.396 (inactive)	-0.166	0.673	0.456	0.002
CC(C)C[C@@H]1NC(=O)[C@H]2C[C@@H](C(=O)NCCCCCC[N+](C)(C)C)[C@@H](c3cccc(OCCO)c3)N2C1=O	-0.183	0.121	-0.152	-0.214	-0.356	-0.0252	1.34	4.18 (inactive)	-0.601	-0.134	1.13	-1.15 (inactive)	-0.455 (inactive)	-0.794 (inactive)	2.49	0.319 (inactive)	-0.166	1.47	1.07	0.038
Cc1ccc(F)cc1S(=O)(=O)N[C@@H]1CCN(Cc2ccc(Oc3ccccc3)cc2)C1	-0.191	0.45	-0.144	-0.3	-0.155	0.0412	-0.014	-1.9 (inactive)	0.0111	-0.34	-0.434	-21.2 (active)	-21.4 (active)	-3.22 (inactive)	-0.367	-14.1 (active)	-0.0073	0.966	0.551	-0.0953
C=CC[C@]12N=C(c3ccc(OCCCO)cc3)O[C@H]1c1ccccc1N(C)C2=O	1.21	0.541	0.0563	0.21	0.0523	1.3	1.22	-1.14 (inactive)	0.896	0.214	1.57	-0.167 (inactive)	-4.1 (inactive)	0.532 (inactive)	2.78	-0.479 (inactive)	0.28	0.798	0.725	0.0488
CC(C)c1ccc(NN2C(C(O)c3ccco3)C=CC3C(=O)N(c4ccccc4)C(=O)C32)cc1 (stereo not given)	0.447	0.334	0.106	0.677	1.71	1.46	1.2	-1.22 (inactive)	1.34	-0.0606	1.57	0.61 (inactive)	0.431 (inactive)	-0.419 (inactive)	3.27	-0.577 (inactive)	0.0997	0.18	1.02	0.0308
C=CC[C@@]12N=C(c3ccc(OCCCO)cc3)O[C@@H]1c1ccccc1N(CCS(=O)(=O)c1ccccc1)C2=O	-0.015	-0.302	0.188	0.0692	0.659	1.22	1.32	0.601 (inactive)	0.261	-0.0391	1.55	-0.484 (inactive)	-1.56 (inactive)	0.793 (inactive)	2.34	1.45 (inactive)	-0.291	1.28	1.13	0.0153
C=CCOC(=O)[C@@H]1[C@H]2C(=O)O[C@H](c3ccccc3)[C@H](c3ccccc3)N2[C@H](c2ccc(OCCOC(=O)[C@H]3C[C@H]4C(=O)N[C@@H](CCCCN(C)C)C(=O)N4[C@H]3c3cccc(OCCO)c3)cc2)[C@@]12C(=O)Nc1ccc(I)cc12	0.0594	1.24	-0.0308	0.526	0.59	1.55	1.32	0.842 (inactive)	0.312	0.064	1.56	0.95 (inactive)	0.688 (inactive)	3.87 (inactive)	2.81	0.0565 (inactive)	-0.0216	1.03	1.08	-0.105
CN(C)CCCNC(=O)[C@@]1(C)c2ccccc2C(=O)N(Cc2cc(C(F)(F)F)cc(C(F)(F)F)c2)[C@H]1c1ccc(CO)cc1	-0.303	-0.401	-0.141	-0.404	-0.463	-0.012	0.538	0.123 (inactive)	-0.353	0.192	0.0376	0.113 (inactive)	-1.83 (inactive)	-0.945 (inactive)	0.324	-0.72 (inactive)	-0.192	-1.19	-0.35	-0.186
